Results published in publication PMC8384837, “Expanding the binding specificity for RNA recognition by a PUF domain”.

Assays:
Assay in all cases: yeast three-hybrid, YBZ-1, SC-Leu-His + 0.5 mM 3-AT, 4 days
Settings in all cases: tags: N-Gal4 AD-HA kept; label: inside an RPR1-promoter hybrid RNA with tandem MS2 sites; ssRNA
PUM1 PUF domain R5-ERC = PUM1 PUF domain R5-ERC (Homo sapiens, UniProt Q14671 828-1176, C1007E;Q1011C)
Procedure, shortened: (§1)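 Pumilio-1 PUF domain libraries, randomized at the three base-contacting residues of each repeat, were co-expressed with matching RNA elements from a centromeric plasmid in strain YBZ-1, which carries a LexA–MS2 coat fusion and a HIS3 reporter. Transformants grew for four days on SC-Leu (input) or on SC-Leu-His + 0.5 mM 3-AT (selection), and the repeat regions were PCR-amplified and Illumina-sequenced. The interaction score is the log change in variant frequency from input to selection. That logarithm is base 2, with a pseudocount of 1 where a variant was absent.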

PUM1 PUF domain R5-LHG = PUM1 PUF domain R5-LHG (Homo sapiens, UniProt Q14671 828-1176, C1007L;R1008H;Q1011G)
Procedure, shortened: as §1

PUM1 PUF domain R1-RLT = PUM1 PUF domain R1-RLT (Homo sapiens, UniProt Q14671 828-1176, S863R;R864L;Q867T)
Procedure, shortened: as §1

PUM1 PUF domain R3-RTF = PUM1 PUF domain R3-RTF (Homo sapiens, UniProt Q14671 828-1176, C935R;R936T;Q939F)
Procedure, shortened: as §1

PUM1 PUF domain R5-KTL = PUM1 PUF domain R5-KTL (Homo sapiens, UniProt Q14671 828-1176, C1007K;R1008T;Q1011L)
Procedure, shortened: as §1

PUM1 PUF domain R5-KRD = PUM1 PUF domain R5-KRD (Homo sapiens, UniProt Q14671 828-1176, C1007K;Q1011D)
Procedure, shortened: as §1

PUM1 PUF domain R5-KQV = PUM1 PUF domain R5-KQV (Homo sapiens, UniProt Q14671 828-1176, C1007K;R1008Q;Q1011V)
Procedure, shortened: as §1

PUM1 PUF domain R7-TPG = PUM1 PUF domain R7-TPG (Homo sapiens, UniProt Q14671 828-1176, S1079T;N1080P;E1083G)
Procedure, shortened: as §1

PUM1 PUF domain R7-GIV = PUM1 PUF domain R7-GIV (Homo sapiens, UniProt Q14671 828-1176, S1079G;N1080I;E1083V)
Procedure, shortened: as §1

PUM1 PUF domain R5-LWV = PUM1 PUF domain R5-LWV (Homo sapiens, UniProt Q14671 828-1176, C1007L;R1008W;Q1011V)
Procedure, shortened: as §1

Sequence of PUM1 PUF domain R5-KRD (Q14671 828-1176 C1007K/Q1011D): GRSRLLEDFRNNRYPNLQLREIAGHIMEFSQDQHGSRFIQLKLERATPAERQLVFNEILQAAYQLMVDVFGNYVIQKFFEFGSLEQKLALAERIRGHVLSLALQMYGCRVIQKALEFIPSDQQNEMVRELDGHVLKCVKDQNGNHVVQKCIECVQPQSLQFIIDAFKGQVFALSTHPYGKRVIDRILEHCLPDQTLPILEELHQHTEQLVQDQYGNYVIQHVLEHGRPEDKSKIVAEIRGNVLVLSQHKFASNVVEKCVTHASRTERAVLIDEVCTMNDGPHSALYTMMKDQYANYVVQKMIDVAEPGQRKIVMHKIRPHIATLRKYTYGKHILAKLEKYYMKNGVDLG
Sequence of PUM1 PUF domain R5-LHG (Q14671 828-1176 C1007L/R1008H/Q1011G): as the sequence (Q14671 828-1176 C1007K/Q1011D) above, with K180L, R181H, D184G counted along it
Sequence of PUM1 PUF domain R5-ERC (Q14671 828-1176 C1007E/Q1011C): as the sequence (Q14671 828-1176 C1007K/Q1011D) above, with K180E, D184C counted along it
Sequence of PUM1 PUF domain R1-RLT (Q14671 828-1176 S863R/R864L/Q867T): as the sequence (Q14671 828-1176 C1007K/Q1011D) above, with S36R, R37L, Q40T, K180C, D184Q counted along it
Sequence of PUM1 PUF domain R5-KQV (Q14671 828-1176 C1007K/R1008Q/Q1011V): as the sequence (Q14671 828-1176 C1007K/Q1011D) above, with R181Q, D184V counted along it
Sequence of PUM1 PUF domain R5-LWV (Q14671 828-1176 C1007L/R1008W/Q1011V): as the sequence (Q14671 828-1176 C1007K/Q1011D) above, with K180L, R181W, D184V counted along it
Sequence of PUM1 PUF domain R5-KTL (Q14671 828-1176 C1007K/R1008T/Q1011L): as the sequence (Q14671 828-1176 C1007K/Q1011D) above, with R181T, D184L counted along it
Sequence of PUM1 PUF domain R7-TPG (Q14671 828-1176 S1079T/N1080P/E1083G): as the sequence (Q14671 828-1176 C1007K/Q1011D) above, with K180C, D184Q, S252T, N253P, E256G counted along it
Sequence of PUM1 PUF domain R3-RTF (Q14671 828-1176 C935R/R936T/Q939F): as the sequence (Q14671 828-1176 C1007K/Q1011D) above, with C108R, R109T, Q112F, K180C, D184Q counted along it
Sequence of PUM1 PUF domain R7-GIV (Q14671 828-1176 S1079G/N1080I/E1083V): as the sequence (Q14671 828-1176 C1007K/Q1011D) above, with K180C, D184Q, S252G, N253I, E256V counted along it

Q: Which results are given for “GGCUAGAACUAGUGGAUCCCCCGGCGCCCGGCGGCUCGAGCCCGGGUAAGUGUAAAUAGUCUGCAUGCCGCCGGGCGCCAUGCCUGCAGGUCGACUCUAGAAAACAUG”?
A: binding signal (PUM1 PUF domain R5-ERC): 2.93 log2 enrichment (interaction score); binding signal (PUM1 PUF domain R5-LHG): 2.63 log2 enrichment (interaction score)

Q: Which binding signal (PUM1 PUF domain R1-RLT) does the source give for “GGCUAGAACUAGUGGAUCCCCCGGCGCCCGGCGGCUCGAGCCCGGGUAAGUGUAAAUCGUCUGCAUGCCGCCGGGCGCCAUGCCUGCAGGUCGACUCUAGAAAACAUG” here?
A: 4.76 log2 enrichment (interaction score)

Q: For “GGCUAGAACUAGUGGAUCCCCCGGCGCCCGGCGGCUCGAGCCCGGGUAAGUGUAAUUAGUCUGCAUGCCGCCGGGCGCCAUGCCUGCAGGUCGACUCUAGAAAACAUG”, which binding signal (PUM1 PUF domain R3-RTF) is on record?
A: 2.83 log2 enrichment (interaction score)

Q: For “GGCUAGAACUAGUGGAUCCCCCGGCGCCCGGCGGCUCGAGCCCGGGUAAGUGUAAAUGGUCUGCAUGCCGCCGGGCGCCAUGCCUGCAGGUCGACUCUAGAAAACAUG”, which binding signal (PUM1 PUF domain R1-RLT) is on record?
A: 3.03 log2 enrichment (interaction score)

Q: With “GGCUAGAACUAGUGGAUCCCCCGGCGCCCGGCGGCUCGAGCCCGGGUAAGUGUCAAUAGUCUGCAUGCCGCCGGGCGCCAUGCCUGCAGGUCGACUCUAGAAAACAUG” as the sequence, how does the binding signal (PUM1 PUF domain R5-ERC) read?
A: 1.33 log2 enrichment (interaction score)

Q: And the binding signal (PUM1 PUF domain R5-KTL)?
A: 2.84 log2 enrichment (interaction score)

Q: And the binding signal (PUM1 PUF domain R5-LHG)?
A: 1.75 log2 enrichment (interaction score)

Q: What about the binding signal (PUM1 PUF domain R5-KRD) of the same sequence?
A: 6.86 log2 enrichment (interaction score)

Q: What about the binding signal (PUM1 PUF domain R5-KQV) of the same sequence?
A: 5.39 log2 enrichment (interaction score)

Q: Which binding signal (PUM1 PUF domain R1-RLT) does the source give for “GGCUAGAACUAGUGGAUCCCCCGGCGCCCGGCGGCUCGAGCCCGGGUAAGUGUAAAUUGUCUGCAUGCCGCCGGGCGCCAUGCCUGCAGGUCGACUCUAGAAAACAUG” here?
A: 4.16 log2 enrichment (interaction score)

Q: “GGCUAGAACUAGUGGAUCCCCCGGCGCCCGGCGGCUCGAGCCCGGGUAAGUUUAAAUAGUCUGCAUGCCGCCGGGCGCCAUGCCUGCAGGUCGACUCUAGAAAACAUG” was tested. Which binding signal (PUM1 PUF domain R7-TPG) did it give?
A: 4.42 log2 enrichment (interaction score)

Q: What about the binding signal (PUM1 PUF domain R7-GIV) of the same sequence?
A: 2.42 log2 enrichment (interaction score)

Q: With “GGCUAGAACUAGUGGAUCCCCCGGCGCCCGGCGGCUCGAGCCCGGGUAAGUGUGAAUAGUCUGCAUGCCGCCGGGCGCCAUGCCUGCAGGUCGACUCUAGAAAACAUG” as the sequence, how does the binding signal (PUM1 PUF domain R5-ERC) read?
A: 3.21 log2 enrichment (interaction score)

Q: What about the binding signal (PUM1 PUF domain R5-LHG) of the same sequence?
A: 4.33 log2 enrichment (interaction score)

Q: What about the binding signal (PUM1 PUF domain R5-KRD) of the same sequence?
A: 1.06 log2 enrichment (interaction score)

Q: And the binding signal (PUM1 PUF domain R5-LWV)?
A: 1.82 log2 enrichment (interaction score)

Q: With “GGCUAGAACUAGUGGAUCCCCCGGCGCCCGGCGGCUCGAGCCCGGGUAAGUGUUAAUAGUCUGCAUGCCGCCGGGCGCCAUGCCUGCAGGUCGACUCUAGAAAACAUG” as the sequence, how does the binding signal (PUM1 PUF domain R5-KTL) read?
A: 1.72 log2 enrichment (interaction score)

Q: What about the binding signal (PUM1 PUF domain R5-KRD) of the same sequence?
A: 4.94 log2 enrichment (interaction score)

Q: And the binding signal (PUM1 PUF domain R5-KQV)?
A: 2.42 log2 enrichment (interaction score)

Q: And the binding signal (PUM1 PUF domain R5-LWV)?
A: 2.42 log2 enrichment (interaction score)
